# Screening results (PubChem BioAssay)
# mcGAS RapidFire = blocks mouse cGAS cGAMP production; recombinant mouse cGAS, cGAMP by RapidFire MS; inhibition, % at 12.5 µM; 130,000 tested, 0.18% active; AID 1259397;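 active means inhibition of cGAS enzyme activity at or above 60%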;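 further: enzyme stimulated by 45 bp dsDNA with ATP and GTP substrates; cGAMP share of summed cGAMP plus half ATP and half GTP signals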
# Target sequence (Q8C6L5 whole entry, looked up): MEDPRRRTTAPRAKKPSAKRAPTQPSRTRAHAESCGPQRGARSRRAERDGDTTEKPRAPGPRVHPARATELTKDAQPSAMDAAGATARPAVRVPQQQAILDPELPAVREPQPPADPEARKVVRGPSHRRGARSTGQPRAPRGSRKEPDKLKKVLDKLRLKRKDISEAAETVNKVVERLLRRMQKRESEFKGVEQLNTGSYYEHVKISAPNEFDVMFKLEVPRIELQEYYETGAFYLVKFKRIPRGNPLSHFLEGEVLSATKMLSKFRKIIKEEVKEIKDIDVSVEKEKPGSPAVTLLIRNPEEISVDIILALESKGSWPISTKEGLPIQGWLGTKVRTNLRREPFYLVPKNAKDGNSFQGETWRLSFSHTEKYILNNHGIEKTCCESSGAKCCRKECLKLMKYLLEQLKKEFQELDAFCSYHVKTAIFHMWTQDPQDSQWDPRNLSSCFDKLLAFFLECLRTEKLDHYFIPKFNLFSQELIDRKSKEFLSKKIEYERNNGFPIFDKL
# Starred values were filed as active, the others as inactive; ! = a repeat was not active. Many of the other results were omitted from the sample, so hits are more common in it than they were.
SMILES,mcGAS RapidFire
O=C1NC(=S)SC1=Cc1cccnc1,19
NC(=O)CC1CCN(Cc2coc(-c3ccc(Cl)cc3)n2)CC1,-10
CCCc1nc2nc(C)c([N+](=O)[O-])c(=O)n2[nH]1,-6
O=C(Cn1cnnn1)Nc1nc(-c2cccc3ccccc23)cs1,3
O=C(Nc1ccc(-c2noc(-c3cccc([N+](=O)[O-])c3)n2)cc1)c1cccc(Cl)c1,9
O=C(O)CN1C(=O)/C(=C2/C(=O)N(CC(=O)O)c3ccccc32)SC1=S,4
O=C(Nc1n[nH]c(=S)s1)c1cccs1,76*
Cc1c(CC(=O)NCc2ccon2)c2c(n1Cc1ccccc1F)CCCC2=O,-9
N#Cc1ccccc1N=Cc1nc(-c2cccc3ccccc23)oc1O,-13
Cc1ccc2nc(C)c(C(=O)NCC(O)c3ccccc3)cc2c1 (stereo not drawn),-14
CCCOc1ccc(C(=O)NCC2COc3ccccc3O2)cc1 (stereo not drawn),0
CCOC(=O)C1=C(C)NC(=O)C(C#N)C1c1ccc([N+](=O)[O-])cc1 (stereo not drawn),-7
CCCCC(C)n1[nH]c(=O)cc1N (stereo not drawn),63*
Cc1oc2ccccc2c1C#N,-7
CCCCCC(C)n1[nH]c(=O)c2c(C)cc(C)nc21 (stereo not drawn),13
COc1coc(C(=O)Nc2nnc(C)s2)cc1=O,70*
CC1CCCCN1C(=O)c1cc2cc([N+](=O)[O-])ccc2s1 (stereo not drawn),-1
CS/C(=C/c1ccc(C)s1)S(C)=O (stereo not drawn),-12
COCCN(CC(=O)N(C)C)C(=O)C1(c2cccc(F)c2)CCC1,-26
COc1ccccc1OC(C)(C)C(=O)N1CCN(C)C(C(=O)O)C1 (stereo not drawn),82*!
CC(C)(C)OC(=O)Nc1ccsc1Br,66*!
COc1cc(C=NN2CCN(C)CC2)cc(OC)c1O,-13
c1ccc2c(c1)OCC(c1nn3c(CN4CCOCC4)nnc3s1)O2 (stereo not drawn),16
Cc1cc(-c2cc(=O)[nH]c(-c3ccc(CN4CCN(C)CC4)cc3)n2)c(C)o1,71*
CN(C)C(=O)C1CCCN1Cn1[nH]c(-c2ccccc2)nc1=S (stereo not drawn),17
SMILES,mcGAS RapidFire
Cc1ccc(C2=N/C(=C\C=C\c3ccccc3)C(=O)O2)cc1,32
NC(=O)COc1ccc(C(=O)NNC(=O)CN2c3cccc4cccc(c34)S2(=O)=O)cc1,-2
C=CCNC(=O)Cn1c(CO)cnc1SCc1ccc(Br)cc1,-8
CC(C)(C)n1cccc(/C=N\NC(N)=S)c1=S,72*
CCOc1ccc(C(=O)N2CCN(c3ncccn3)CC2)cc1,-1
O=C1C=CC2=C3c4cc(O)c(O)cc4CC3(O)COC2=C1O (stereo not drawn),97*
CC(C(=O)Nc1ccc(Cl)cn1)N(C)CC(=O)Nc1c(Cl)cccc1Cl (stereo not drawn),-7
Cc1cccnc1N1C(=O)C2C3C=CC(C3)C2C1=O (stereo not drawn),-1
Cn1c(CN2CCCC2c2ccsc2)nc2cc(Cl)ccc21 (stereo not drawn),16
O=C(NCCn1cccn1)C1CCCN(c2nc(-c3ccccc3)nc3c2CCC3)C1 (stereo not drawn),-9
Cc1ccc(C(=O)Cn2nc(C)c(C)c(C#N)c2=O)s1,-7
CCC(CCNC(=O)C1CC(=O)N(c2ccccc2F)C1)N1CCCC1=O (stereo not drawn),-4
CC(C)c1noc(C(C)Sc2nccn2C2CC2)n1 (stereo not drawn),-4
Cc1ccc(C(C)NC(=O)CN2CCN(c3ccc([N+](=O)[O-])c4cnccc34)CC2)cc1C (stereo not drawn),-5
CC(=O)C1(C)N(O)C(C)(C)C(c2ccc(Cl)cc2)=[N+]1[O-] (stereo not drawn),-1
CCC(c1nc2ccccc2c(=O)n1CCOC)N1CCNCC1 (stereo not drawn),-4
CCn1cc(CNC(=O)c2ccc(OC)c(OC3CCN(C(C)C)CC3)c2)cn1,0
Cc1cccc(NC(=O)Nc2ccc(Nc3cc(OC(C)C)nc(C)n3)cc2)c1,-6
Oc1c(Br)cc(C=NNc2ccccn2)cc1Br,74*
Cc1[nH]n(-c2nc3ccccc3s2)c(=O)c1C=NC1CCN(Cc2ccccc2)CC1,-6
CCc1nc2c3ccccc3ncn2n1,-8
COc1ccc(Nc2cc(C)nc(NCCNC(=O)c3c(F)cccc3F)n2)cc1,0
O=c1[nH]c2c(-c3ccccc3)c(O)cn2c2c1sc1ccccc12,70*
Cc1cc(Cl)ccc1N=Cc1nc(-c2ccccc2F)oc1O,-3
CN(Cc1c(F)cccc1Cl)C(=O)/C=C/c1ccc(N2CCCC2=O)cc1,6
SMILES,mcGAS RapidFire
COc1ccc(NC2CCCN(C(=O)/C=C/c3cccc(Cl)c3)C2)cc1OC (stereo not drawn),-4
O=C(c1ccc(-n2cnnc2)cc1)N1CCCC(OCc2ccccn2)C1 (stereo not drawn),-14
O=S(=O)(CC1CCCO1)Nc1ccc(N2CCCC2)c(Cl)c1 (stereo not drawn),-22
O=C(c1c(O)c2ccccc2oc1=O)C1CCC1,-2
O=c1/c(=C/c2ccc(N3CCOCC3)cc2)sc2nc3cc(Br)cnc3n12,81*
CC1Cc2nc(SCC(=O)NCC3CCCO3)n(-c3ccc(F)cc3)c(=O)c2S1 (stereo not drawn),-6
COC(=O)c1c(N)sc2c1CCCC2,-2
CCCc1nnc2sc(-c3cc(C(C)C)[nH]n3)nn12,-29
N#CCCCCS(=O)(=O)Nc1ccc(N2CCCC2)c(F)c1,63*
N#CC(=Cc1ccc(-c2ccc(Cl)c(C(F)(F)F)c2)o1)C(N)=S,4
CCn1nc(C(=O)Nc2cccc(S(=O)(=O)NC3=NCCC3)c2)c2ccccc2c1=O,2
Nc1nnc(Sc2ncc([N+](=O)[O-])s2)s1,67*
Cc1nc(C)c(C(=O)N2CCn3c(C(N)=O)cnc3C2)s1,-12
Fc1ccccc1N1CCN(Cn2[nH]c(-c3ccccc3)nc2=S)CC1,5
O=C(O)CC12CSc3[nH]c(=O)sc3C1c1ccccc1OC2=O (stereo not drawn),13
CC1=C(C(=O)N(Cc2nccn2C)C(C)C)C(C)NC(=O)N1 (stereo not drawn),-14
O=c1c(N=Nc2cccc([N+](=O)[O-])c2)c(-c2ccccc2)[nH]n1-c1ccccc1,-6
COc1cc(CO)ccc1OCC(C)C,-9
C=C(Br)CNC(=O)N1CCCN(C(=O)c2ccccc2Cl)CC1,-4
COC(=O)c1c(N)sc2c1CCC2,-7
CCOCCn1c(=NC(=O)C2=COCCO2)sc2cc(OC)ccc21,-7
COC(=O)C1=C(C)NC(C)=C(C(=O)OC)C1c1ccccc1[N+](=O)[O-],73*!
COc1cc(C=C2SC(=S)NC2=O)cc(OC)c1,-5
O=C1OC(c2ccccc2)OC(=O)C1=C/C=C/c1ccccc1 (stereo not drawn),88*
CCS(=O)(=O)NC(CCSC)C(=O)NC1CCCCC1 (stereo not drawn),-1
Oc1ccc2ccccc2c1SSc1c(O)ccc2ccccc12,66*
O=C1/C(=C/c2cccnc2)COc2c(F)cccc21,73*
CN(Cc1cnc2c(-c3ccccc3)cnn2c1)Cc1n[nH]c2c1CCC2,-9
CC(C)C(NS(=O)(=O)c1cccc(Cl)c1)C(=O)N1CCN(c2ccccc2)CC1 (stereo not drawn),-5
CC(C)c1nccn1CCCNC(=O)c1ccc(-c2ccc3c(c2)OCO3)nc1,-14
